Cruzain inh noDet: qHTS Assay for Promiscuous and Specific Inhibitors of Cruzain (without detergent) | Cruzipain (Trypanosoma cruzi), P25779 | Potency, µM, for inactives: max response, negative = inhibition, most hits filed as inhibitors | purified cruzain, Z-FR-AMC fluorescence, no detergent | AID 1476, 2009 | 2.3% of 200,000 active;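 also: plate controls were enzyme without inhibitor for no effect and buffer without enzyme for full effect; nearly all actives have a fitted effect of over 40% in size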
Target sequence (P25779 123-467 limits assumed): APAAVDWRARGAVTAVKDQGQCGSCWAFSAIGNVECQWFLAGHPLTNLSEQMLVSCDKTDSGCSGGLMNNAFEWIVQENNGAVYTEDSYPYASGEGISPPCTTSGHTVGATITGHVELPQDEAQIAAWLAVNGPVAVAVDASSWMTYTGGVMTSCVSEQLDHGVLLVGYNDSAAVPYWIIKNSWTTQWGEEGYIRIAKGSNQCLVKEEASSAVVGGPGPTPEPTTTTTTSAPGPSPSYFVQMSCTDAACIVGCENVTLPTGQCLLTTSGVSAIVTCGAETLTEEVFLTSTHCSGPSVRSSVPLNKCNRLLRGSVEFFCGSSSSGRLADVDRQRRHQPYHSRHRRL
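Detergent-free condition (0.00005% Triton X-100) in acetate buffer pH 5.5 with DTT. 1.5 nM enzyme and compound were pre-mixed 15 min, then 2 uM Z-FR-AMC substrate added; reaction progress from fluorescence change between first and third reads (60 s).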
Cruzain Triton: qHTS Assay for Promiscuous and Specific Inhibitors of Cruzain (with detergent) | Cruzipain (Trypanosoma cruzi), P25779 | purified cruzain, Z-FR-AMC fluorescence, 0.01% Triton | Potency, µM, inactives show max response, negative = inhibition, usual class: inhibitors | 0.43% of 200,000 active;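 also: plate controls were neutral wells for no effect and buffer without enzyme for full effect; nearly all actives have a fitted effect of over 40% in size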
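Cysteine protease activity tested under reducing, mildly acidic conditions (100 mM sodium acetate pH 5.5, 5 mM DTT) plus 0.01% Triton X-100. Cruzain 1.5 nM; substrate Z-FR-AMC 2 uM; 15 min compound preincubation at room temperature.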
Starred values were filed as active, the others as inactive; ? = inconclusive. A selection: hits, their analogues and other compounds. The true share with any hit is near 2.4%. Calls follow the shape of the dose curve; as a rule, active = well fitted curve in the direction sought with a large enough effect; inconclusive = small, poorly fitted or top-dose-only effect, or another doubt; inactive = no such curve, though single readings can be large; an effect the other way counts as inactive or inconclusive. Potency is read from the fitted curve at half-maximal effect.

SMILES	Cruzain inh noDet	Cruzain Triton
COc1cc2c(cc1NC(=S)Nc1cccc(C)c1)oc1ccccc12	32µM*	-3%
NC(=S)N=Nc1c(O)[nH]c2cc(F)c(F)cc12	10µM*	14µM*
CN(Cc1ccccc1)S(=O)(=O)c1ccc(OCC(=O)Nc2cccc([N+](=O)[O-])c2)cc1	-21%	-3%
Cc1ccc(NC(=O)c2ccc(OC(=O)COc3ccc(Cl)c(C)c3)cc2)cc1	16µM*	7%
CCCCC(CC)CNC(=O)CN(C)S(=O)(=O)c1ccc2c(c1)c(=O)n(C)c(=O)n2C (stereo not drawn)	8%	2%
CC(=O)c1ccc(NS(=O)(=O)c2cccc(S(=O)(=O)c3ccc(Cl)cc3)c2)cc1	?	-1%
CCC(=O)Oc1oc(-c2ccccc2)nc1C=Nc1ccccc1OC	-15%	-18%
O=C(CSc1nnc(-c2cccs2)o1)Nc1cccc(S(=O)(=O)N2CCCCC2)c1	-1%	-1%
CCC=O	3%	1%
Cc1ccc2c(c1)sc1nc(=O)n(-c3ccc(Cl)cc3)c(=O)n12	8%	-2%
CC(=O)OCN(C#N)c1nc(N(C)C)nc(N(C)C)n1	-5%	-7%
CC1(C)CC(N=C=O)CC(C)(CN=C=O)C1 (stereo not drawn)	-9%	-1%
Cc1ccc(CN(C(=O)COc2ccc(C(C)C)cc2)C2CCS(=O)(=O)C2)o1 (stereo not drawn)	?	-7%
CC(/C=C(\NC(=O)c1ccccc1)C(=O)N=Nc1c(O)[nH]c2ccc(C)cc12)=C\c1ccccc1	25µM*	-2%
C[N+](C)(C)CCC(=O)c1cccc2ccccc12	10µM*	14µM*
CCn1c(SCC(=O)Nc2sc3c(c2C#N)CCCC3)nnc1-c1ccncc1	?	-10%
N#Cc1c(NC(=O)CSc2nnc(-c3ccccc3O)n2-c2ccccc2)sc2c1CCCC2	4µM*	3%
Cc1ccc(-n2nc3c(c2NC(=O)/C=C\c2ccc4c(c2)OCO4)CSC3)cc1	32µM*	-4%
C[C@@H](NC(=O)C1(N)CCCC1)C(=O)O	10%	2%
COc1ccc2cc3cc(C(=O)NCCN4CCN(Cc5ccccc5)CC4)oc3nc2c1	-30%	?
CCn1c(N2CCN(S(=O)(=O)c3ccccc3C(F)(F)F)CC2)nc2ccccc21	11%	1%
OCC1=CC[N+]2(Cc3ccccc3)CCC(O)[C@@H]12 (stereo partly drawn)	-6%	2%
COc1ccc(N=C2C(=Nc3ccc(OC)cc3)N(c3ccccc3)C(=S)N2C(=O)c2ccc(Cl)cc2)cc1	4µM*	-3%
CCOc1ccc(CCNC(=O)CSc2nnnn2-c2ccccc2Cl)cc1OCC	?	-3%
Cc1ccc(S(=O)(=O)c2nnn3c2nc(NCc2ccc4c(c2)OCO4)c2sccc23)cc1	9%	-6%
SMILES	Cruzain inh noDet	Cruzain Triton
O=C(NCc1ccco1)c1ccc2c(c1)N(Cc1ccc(Cl)cc1)C(=O)c1ccccc1S2	?	1%
COc1ccc(NCc2nnc(SCC(=O)Nc3nc(-c4ccccc4)cs3)n2-c2ccccc2)cc1	25µM*	-1%
CCc1ccc(NC(=O)c2cnc3sc(N4CCCC4)nn3c2=O)cc1	1%	2%
CCN(CC)c1ccc(/C=c2\sc3nnc(-c4ccccc4Cl)n3c2=O)cc1	13µM*	1%
Cc1ccc2nc(SCC(=O)Nc3ccc(F)c([N+](=O)[O-])c3)[nH]c2c1	?	14µM*
N#Cc1c(NC(=S)NC(=O)c2ccccc2)sc2c1CCC2	-7%	-7%
O=C(Nc1c(C(=O)Nc2cccc(F)c2)oc2ccccc12)c1cc2ccccc2o1	16µM*	-3%
COc1ccccc1NC(=O)C1=C(C)Nc2c(C(=O)Nc3cccc(C)c3)cnn2C1c1ccccc1Cl (stereo not drawn)	25µM*	-6%
COc1cc2c(C#N)c(N3CCc4ccccc4C3)nc(N)c2c(N)n1	13µM*	-9%
N#CCCCS(=O)(=O)c1nnnn1-c1ccc(Br)cc1	6%	3%
O=C(Nc1c(C(=O)Nc2ccc(F)cc2)oc2ccccc12)c1cc2ccccc2o1	13µM*	-2%
CCOC(=O)C1CCN(S(=O)(=O)c2c(C)n[nH]c2C)CC1	-4%	1%
COc1ccccc1Cn1c(=O)c2ccccc2n2c(Sc3ncnc4sccc34)nnc12	16µM*	-1%
COC(=O)C(Sc1nc(C)cc(C)c1C#N)c1ccccc1 (stereo not drawn)	-4%	0%
Nc1nonc1-c1nc2ccccc2n1Cc1ccccc1	-15%	-7%
O=C(Nc1nc2ccccc2s1)c1ccc(Cl)s1	?	0%
Cc1ccc(C2=C(Cl)C(=O)C(c3ccc(C)cc3)=C(Cl)C2=O)cc1	1%	3%
COc1cccc(C2C3=C(N=c4s/c(=C\c5ccc(O)cc5)c(=O)n42)c2ccccc2CC3)c1OC (stereo not drawn)	?	-2%
OC[C@@H]1[C@@H](c2ccccc2)C(c2ccc(F)cc2)=NN1c1ccccc1	?	-10%
CCc1ccc2[nH]c(O)c(N=Nc3nc(-c4ccccc4)cs3)c2c1	20µM*	-5%
O=C(CCS(=O)(=O)c1ccccc1)Nc1ccc(-c2nc3ccccc3s2)c(O)c1	10µM*	0%
Clc1ccc(CN2CCC(CNc3ncnc4onc(-c5ccc(Cl)cc5)c34)CC2)cc1	-6%	1%
CCOC(=O)C1CCN(C(=O)Nc2ccc3nc(-c4ccco4)c(-c4ccco4)nc3c2)CC1	?	14µM*
N#Cc1cc([N+](=O)[O-])ccc1Oc1cccc(/C=N/NC(=O)c2cccc(Cl)c2)c1	25µM*	2%
CCC1CCc2nc3sc(C(=O)Nc4cccc(F)c4)c(N)c3cc2C1 (stereo not drawn)	5µM*	-5%
SMILES	Cruzain inh noDet	Cruzain Triton
CN(C)c1nc(N2CCOCC2)nc(N(c2ccccc2)c2ccccc2)n1	?	-1%
O=C1OC(O)C(C(Cl)Cl)=C1Cl (stereo not drawn)	-17%	-14%
CCCC[C@@H]1C[C@H]1C(NC(=O)c1ccc(C(F)(F)F)cc1)c1ccc(C(=O)OC)cc1 (stereo partly drawn)	2%	-6%
Clc1ccc(NCc2nc3ccccc3n2CCOc2ccccc2)cc1	-7%	-7%
CC1=CC(C)(C)Nc2ccc(OC(=O)CCN3C(=O)c4ccccc4C3=O)cc21	9%	-14%
CCN(Cc1cc(Cl)cc(C)c1O)Cc1c(O)ccc2ccccc12	0%	7%
Cc1cccc(C)c1OCC(=O)Nc1cccc(-c2nnc(-c3ccccc3)o2)c1	?	4%
CCCNc1nc(N2CCOCC2)nc(N2CCOCC2)n1	4%	3%
Cc1cccc(N2CCN(S(=O)(=O)c3ccc(F)c(C(=O)Nc4cccc(Cl)c4C)c3)CC2C)c1 (stereo not drawn)	13µM*	1%
COc1cc(/C=N/Nc2snc(SC)c2C#N)ccc1O	-28%	0%
COc1ccc(/C=C2\CCCC3C2=NN(C(=O)CSc2ncn[nH]2)C3c2ccc(OC)cc2)cc1 (stereo not drawn)	?	-5%
NC(=O)c1ccc(NC(=O)COC(=O)c2c3c(nc4ccccc24)/C(=C\c2cccs2)CCC3)cc1	?	-2%
C=C[C@](C)(O)CCC1C(=C)CC(O)C2C(C)(C)CCCC12C (stereo partly drawn)	?	-6%
COc1ccc(-c2c3c([nH]c(=S)c2C#N)CCC3)cc1	16µM*	-1%
